One may read the inhibition as the relative decrease from the control value, in per cent.

A number with no mark means an inactive call. Activity calls are given as the source filed them. Cut-off read from the data, not from the text of the source, unless noted: active = inhibition above about 36%; inactive = the rest.

Data on 72 compounds can be found in PubChem BioAssay.

Assay [1] concerns transactivating tegument protein VP16 (Human herpesvirus 1). In words: VP16 transactivation reporter inhibitors, counter-screen for SRC2 inhibitor project, cell-based, luminescence, single concentration (AID 652007). The conditions noted are these: cell-based VP16 transactivation luciferase reporter, at 8.9 µM, stronger effect = higher value. Background: A counterscreen serves to expose hits that act by an unwanted route or on another target.

Assay [2] has as its target Nuclear receptor coactivator 2 (Homo sapiens) (UniProt Q15596). In words: SRC2 coactivator transcriptional activity inhibitors, confirmation, cell-based, luminescence, HEK293, triplicate (AID 652008;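 active = mean inhibition above 46.5%, the solvent-only control mean plus 3 SD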;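 note: 0% = DMSO-treated cells and 100% = Gossypol at 36 µM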). The settings on record: HEK293 GAL4-SRC2 luciferase reporter, at 8.9 µM, stronger effect = higher value. (A reporter such as luciferase makes a cellular process visible.)

Nuclear receptor coactivator 2 (Homo sapiens), sequence (Q15596 whole entry, looked up, the tested form may be a part): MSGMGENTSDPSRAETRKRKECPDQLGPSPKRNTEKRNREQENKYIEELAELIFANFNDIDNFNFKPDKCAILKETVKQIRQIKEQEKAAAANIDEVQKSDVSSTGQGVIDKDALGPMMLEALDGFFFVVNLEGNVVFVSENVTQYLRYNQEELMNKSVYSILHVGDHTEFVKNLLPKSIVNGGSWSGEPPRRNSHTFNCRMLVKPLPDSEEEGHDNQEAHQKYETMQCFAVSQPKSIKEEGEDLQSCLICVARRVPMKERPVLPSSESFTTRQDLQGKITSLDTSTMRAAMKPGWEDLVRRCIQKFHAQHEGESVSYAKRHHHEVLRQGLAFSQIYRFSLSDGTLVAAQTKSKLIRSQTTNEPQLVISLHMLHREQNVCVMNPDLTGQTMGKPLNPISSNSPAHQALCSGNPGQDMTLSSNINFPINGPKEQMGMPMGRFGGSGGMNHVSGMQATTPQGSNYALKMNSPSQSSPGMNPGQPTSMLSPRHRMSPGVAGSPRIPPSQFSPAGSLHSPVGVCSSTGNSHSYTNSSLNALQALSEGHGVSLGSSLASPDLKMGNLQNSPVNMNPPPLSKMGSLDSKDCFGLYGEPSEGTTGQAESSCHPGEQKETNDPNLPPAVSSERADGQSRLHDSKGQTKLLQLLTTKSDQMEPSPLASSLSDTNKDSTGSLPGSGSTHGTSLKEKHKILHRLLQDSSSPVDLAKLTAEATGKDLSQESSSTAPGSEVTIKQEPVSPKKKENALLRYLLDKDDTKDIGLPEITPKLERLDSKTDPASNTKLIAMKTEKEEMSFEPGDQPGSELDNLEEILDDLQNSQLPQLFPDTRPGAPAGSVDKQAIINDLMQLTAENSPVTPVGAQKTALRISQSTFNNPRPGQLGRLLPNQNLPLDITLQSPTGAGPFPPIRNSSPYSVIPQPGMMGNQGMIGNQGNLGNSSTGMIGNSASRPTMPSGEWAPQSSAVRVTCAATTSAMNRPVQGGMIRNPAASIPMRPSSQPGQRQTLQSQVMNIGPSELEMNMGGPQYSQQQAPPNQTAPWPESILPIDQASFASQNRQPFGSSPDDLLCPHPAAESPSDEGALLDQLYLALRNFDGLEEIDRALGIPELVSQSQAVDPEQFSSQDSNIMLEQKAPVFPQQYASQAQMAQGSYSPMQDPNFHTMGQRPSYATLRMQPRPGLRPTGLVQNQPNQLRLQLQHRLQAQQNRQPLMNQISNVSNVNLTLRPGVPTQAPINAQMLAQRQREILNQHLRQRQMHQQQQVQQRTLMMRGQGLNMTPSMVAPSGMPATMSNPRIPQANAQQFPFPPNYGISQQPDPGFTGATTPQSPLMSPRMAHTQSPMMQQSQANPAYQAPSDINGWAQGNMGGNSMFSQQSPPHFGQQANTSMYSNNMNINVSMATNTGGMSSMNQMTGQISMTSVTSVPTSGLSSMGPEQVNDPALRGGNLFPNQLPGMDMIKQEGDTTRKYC

For `CC(=O)N1CCOc2ccc(S(=O)(=O)NCC3CCC(C(=O)Nc4ccc(C)cn4)CC3)cc21` (centres undefined), the inhibition in assay [1] was 14.8%; in assay [2], 15.4%.

In the case of `O=C(N/N=C/c1coc2ccc(Cl)cc2c1=O)c1cc(O)cc(O)c1`, the inhibition in assay [1] was 23.4%; in assay [2], 18.5%.

As for `Cc1cccc(C(=O)Nc2ccc(CC(=O)O)cc2)c1`, the inhibition in assay [1] is -2.26%; in assay [2], 26.9%.

As for `Cc1cccc(C(=O)O/N=C(\N)c2ccccn2)c1`, the results for the inhibition in assay [1] and in assay [2] were -73.6% and -81.6%, respectively.

On to `COCCN=C1Sc2nc3c(C)cccc3cc2CN1Cc1ccco1`, for which the inhibition is -12% in assay [1] and 4.64% in assay [2].

Regarding `O=C(O)COc1ccc(-c2nccc(-c3ccccn3)n2)cc1`, the inhibition in assay [1] was 20.4%; in assay [2], 79.1% (active).

For `CCOC(=O)c1[nH]c(=S)n(-c2ccccc2)c1C(=O)OCC`, the figures for the inhibition in assay [1] and in assay [2] were -1.17% and -17.4%, respectively.

On to `CCC(NC(=O)CCc1c(C)c2cc3c4c(oc3cc2oc1=O)CCCC4)C(=O)O` (centres undefined), for which the inhibition in assay [1] is 38.3% (active); in assay [2], 70.3% (active).

`COC(=O)c1c(NC(=O)CCCC(=O)O)sc2c1CCCCC2`: the values for the inhibition in assay [1] and in assay [2] were 29.6% and 53.8% (active), respectively.

`C=C1C(=O)[C@@]23[C@H](O)C[C@@H]4C(C)(C)CC[C@H](O)[C@]4(C)[C@@H]2C[C@H](O)[C@@H]1[C@H]3O`: the inhibition in assay [1] is 4.46%; in assay [2], 54% (active).

For `Cc1ccccc1C(=O)N1CCN(c2ccc(NC(=O)c3ccccc3[N+](=O)[O-])cc2)CC1`, the inhibition in assay [1] is -22%; in assay [2], 12.1%.

On to `CC/C=C\[C@H](O)[C@H](O)C1=C(C)C(=O)[C@]2(O1)C(=O)N[C@@](OC)(C(=O)c1ccccc1)C2O` (some centres undefined), for which the inhibition was -28.1% in assay [1] and -3.87% in assay [2].

`COc1ccc(/C=C2\SC(=S)N(CCCC(=O)N3CCN(C)CC3)C2=O)cc1`: the results for the inhibition in assay [1] and in assay [2] were -11.9% and 2.68%, respectively.

Regarding `CCOc1cccc(NC(=O)C2CCCN(S(=O)(=O)c3ccc(OC)cc3)C2)c1` (centres undefined), the inhibition is -26.5% in assay [1] and -6.98% in assay [2].

With `Cc1c(CCC(=O)NCCCC(=O)O)c(=O)oc2cc3oc4c(c3cc12)CCCC4`, the inhibition in assay [1] was 47.5% (active); in assay [2], 65% (active).

Turning to `N#CCCN(C(=O)CCl)c1cccc(Cl)c1`, the inhibition in assay [1] is 28.7%; in assay [2], 62.8% (active).

Turning to `CC(OC(=O)C1CCCCC1)C(=O)Nc1cccc([N+](=O)[O-])c1` (centres undefined), the values for the inhibition in assay [1] and in assay [2] were -0.78% and 9.77%, respectively.

Take `CCC(C(=O)NCc1ccc(F)cc1)n1nc(C)n2c(cc3occc32)c1=O` (centres undefined): the inhibition in assay [1] was -13.4%; in assay [2], -6.88%.

Regarding `CC1=C(C(=O)N2CCOCC2)CC(CC(=O)NCCCCc2ccccc2)C(=O)N1Cc1ccc(C(C)(C)C)cc1` (centres undefined), the inhibition is 12.6% in assay [1] and 2.06% in assay [2].

Take `COc1ccc(OCCNC(=O)c2ccc3nc(C)c(N(C)C(=O)CCc4ccccc4)n3c2)cc1`: the inhibition in assay [1] is -12.5%; in assay [2] it was 2.8%.

Consider `CN1c2ccccc2C(C)(C)C12C=Cc1cc(O)ccc1O2` (centres undefined), for which the values for the inhibition in assay [1] and in assay [2] were -7.85% and 23.8%, respectively.

Turning to `Cc1ccc(/C=C2\SC(=S)N(CCCC(=O)Nc3cc(C)on3)C2=O)cc1`, the inhibition is 31.6% in assay [1] and 68.8% (active) in assay [2].

`Cc1ccc(NC(=O)CCN2CCCCC2)cc1`: the values for the inhibition in assay [1] and in assay [2] were -25% and 32.5%, respectively.

Take `O=C(Cc1coc2cc3c(cc12)CCC3)OCC(=O)N1CCCC1=O`: the values for the inhibition in assay [1] and in assay [2] were 16.3% and 38.7%, respectively.

Consider `COc1cc(C#Cc2c(-c3cncn3C)n(C)c3ccc(-c4ccc(OC)nc4)cc23)cc(OC)c1`, for which the inhibition in assay [1] is -13.2%; in assay [2], -23.7%.

Turning to `c1ccc(-n2nnnc2Oc2ccc(-n3ccnc3)cc2)cc1`, the results for the inhibition in assay [1] and in assay [2] were -16.2% and 1.01%, respectively.

As to `O=C(NC(=S)Nc1cccc2cc(O)ccc12)c1ccccc1Br`, the inhibition in assay [1] was 2.57%; in assay [2], -14.4%.

Consider `CC(=O)c1ccc(OCCCC(=O)N2CCN(S(=O)(=O)c3ccc(C)cc3C)CC2)cc1`, for which the inhibition in assay [1] is 7.87%; in assay [2] it was 0.39%.

Take `COc1ccccc1N1CCN(C(CNC(=O)c2ccco2)c2cccnc2)CC1` (centres undefined): the inhibition in assay [1] was -7.16%; in assay [2], -4.45%.

Take `CCC(=O)Nc1ccc(NCc2ccc(-c3ccccc3)cc2)cc1`: the inhibition in assay [1] was 20.7%; in assay [2] it was 17.8%.

On to `COc1ccc2ccc(O)c(CN3CCN(S(=O)(=O)c4cccc(C(F)(F)F)c4)CC3)c2c1`, for which the inhibition in assay [1] was 6.66%; in assay [2], -14%.

As to `COc1ccc(C(=O)NCCNc2nc3cc(C)cc(C)c3cc2C#N)c(OC)c1`, the values for the inhibition in assay [1] and in assay [2] were 3.31% and 86.2% (active), respectively.

As for `Cc1ccc(C(=O)/C=C/Nc2ccccn2)cc1`, the values for the inhibition in assay [1] and in assay [2] were 31.1% and 77% (active), respectively.

In the case of `COc1ccc(/C=C2\SC(=S)N(CCC(=O)N3CCCCC3CCO)C2=O)cc1` (centres undefined), the inhibition was 1.26% in assay [1] and 26.7% in assay [2].

In the case of `Cc1cc(C)c2c3c(sc2n1)C(=O)N(c1ccccc1C)CC(=O)N3`, the values for the inhibition in assay [1] and in assay [2] were 4.42% and 5.22%, respectively.

With `O=c1cc(-c2ccc(O)cc2)oc2ccc3ccccc3c12`, the inhibition is 5.39% in assay [1] and 50.8% (active) in assay [2].

On to `Cc1onc(-c2ccccc2Cl)c1C(=O)N1CCC(Cc2ccccc2)CC1`, for which the results for the inhibition in assay [1] and in assay [2] were 9.05% and 10.1%, respectively.

Consider `COc1ccc(CNC(=O)COC(=O)CCCOc2ccc(Cl)cc2Cl)cc1`, for which the values for the inhibition in assay [1] and in assay [2] were 13% and 15.7%, respectively.

As for `CCC/C(C#Cc1ccsc1)=C1/c2ccccc2C(=O)N1c1ccccc1`, the inhibition in assay [1] is -8.53%; in assay [2], -18.8%.

As to `FC(F)(F)c1cnc(NNC(=S)Nc2ccccc2)c(Cl)c1`, the figures for the inhibition in assay [1] and in assay [2] were 10.3% and 14%, respectively.

As for `COc1ccc(C(=O)N/N=C\c2coc3ccc(Cl)cc3c2=O)cc1`, the inhibition in assay [1] is 3.52%; in assay [2], 5.31%.

As to `Cc1cc(OCC(=O)Nc2ccncc2)cc(C)c1Cl`, the inhibition in assay [1] was 4.55%; in assay [2], 11.3%.

On to `CCOC(=O)C1=C(COC(=O)CCOc2cc(C)ccc2C)NC(=O)NC1C` (centres undefined), for which the inhibition in assay [1] is -6.92%; in assay [2], -29.2%.

Regarding `C=C1CC2(OC1=O)c1ccccc1CCc1ccccc12`, the inhibition in assay [1] was 49.2% (active); in assay [2], 29.7%.

As for `CCOC(=O)CCSc1nc(C(C)(C)C)cc(C(F)(F)F)c1C#N`, the values for the inhibition in assay [1] and in assay [2] were -14.2% and -27.6%, respectively.

As to `Nn1cnnc1SCC(=O)N1CCc2ccccc2C1`, the inhibition was 3.54% in assay [1] and -22.3% in assay [2].

Take `CC(=O)c1cccc(NC(=O)Nc2ccc(C(=O)N3CCOCC3)cc2)c1`: the values for the inhibition in assay [1] and in assay [2] were -8.69% and 17.1%, respectively.

As for `COc1ccc(C(=O)Nn2c(SCC(=O)N3CCC(C)CC3)nc3ccccc3c2=O)cc1`, the values for the inhibition in assay [1] and in assay [2] were 23.9% and 28.9%, respectively.

In the case of `CC(=O)N1/C(=C/c2ccc(N(C)C)cc2)C(=O)c2ccccc21`, the inhibition in assay [1] is 13.3%; in assay [2], 72.6% (active).

Take `COc1ccc(S(=O)(=O)N/N=C\c2ccc3c(c2)OCO3)c(OC)c1`: the values for the inhibition in assay [1] and in assay [2] were 10.4% and 34.9%, respectively.

Regarding `CN(Cc1ccc(Cl)s1)C(=O)CCl`, the inhibition in assay [1] is 14.2%; in assay [2] it was 22%.

`COc1ccc(CN2C[C@H](Cc3ccccc3)[C@@H](CC(=O)Nc3ccccc3)C2=O)cc1`: the inhibition was -10.9% in assay [1] and 1.81% in assay [2].

Take `CCC(C)(C(=O)NC1CCCCC1)N(Cc1cccs1)C(=O)CC1NC(=O)NC1=O` (centres undefined): the results for the inhibition in assay [1] and in assay [2] were -9.62% and -11.8%, respectively.

Regarding `Cc1nn(Cc2ccc(C(=O)NC(C)(C)C)o2)c(C)c1Br`, the inhibition in assay [1] is 5.83%; in assay [2], 17.8%.

For the compound `COc1ccc(C(=O)NC2CC3CCCC(C2)N3CC(C)C)cc1` (centres undefined), the inhibition was 2.31% in assay [1] and -12.2% in assay [2].

For `Cc1ccc(NC(=O)CSc2ncnc3ccccc23)cc1S(=O)(=O)N1CCCCC1`, the inhibition is 6.85% in assay [1] and 30% in assay [2].

On to `Cc1ccc(-c2nc(-c3ccccn3)no2)cc1Cl`, for which the inhibition in assay [1] was 11.8%; in assay [2], 34%.

For `CCOc1ccc(NC(=O)c2ccccn2)cc1`, the inhibition in assay [1] is -15.2%; in assay [2] it was 25.7%.

Consider `COc1ccc(S(=O)(=O)N2CCC(C(=O)c3ccc4c(c3)OCCO4)CC2)cc1`, for which the results for the inhibition in assay [1] and in assay [2] were -0.72% and -0.4%, respectively.

For the compound `O=C(O)CCCc1ccc2c(c1)CCc1ccccc1-2`, the inhibition in assay [1] was 29.6%; in assay [2], 77.1% (active).

`COc1ccccc1NC(=S)N1CCCCCC1`: the results for the inhibition in assay [1] and in assay [2] were -7.33% and -14.3%, respectively.

`Cc1cc(C)c(C)c(N=Nc2nc3ccccc3n2C)c1C`: the figures for the inhibition in assay [1] and in assay [2] were -75.3% and 49.7% (active), respectively.

For `Cc1ccc(NC(=O)C2CCN(S(=O)(=O)c3cc([N+](=O)[O-])ccc3Cl)CC2)nc1`, the inhibition is 10.7% in assay [1] and 24.3% in assay [2].

Consider `O=C(NCC1COc2ccccc2O1)c1cccc(S(=O)(=O)N2CCN(c3ccccc3)CC2)c1` (centres undefined), for which the inhibition in assay [1] is -4.6%; in assay [2] it was 5.11%.

On to `CCOC(=O)C1CCN(c2ncnc3c2cnn3-c2ccc(OC)cc2)CC1`, for which the inhibition in assay [1] is -22.3%; in assay [2], 39.2%.

Turning to `O=C(c1ccccc1)N1CCN(c2ncnc3sc4c(c23)CCC4)CC1`, the results for the inhibition in assay [1] and in assay [2] were 19.7% and 37.1%, respectively.

For `O=C1c2ccccc2S(=O)(=O)N1Cc1nc2ccccc2s1`, the inhibition in assay [1] was 6.44%; in assay [2], 31.4%.

In the case of `COc1ccc2nc(NC(=O)C3CCN(S(=O)(=O)c4cccc5nsnc45)CC3)sc2c1`, the inhibition is 39.9% (active) in assay [1] and 52.5% (active) in assay [2].

Consider `O=c1[nH]c2ccc(Br)cc2c(=O)o1`, for which the inhibition in assay [1] is 44.5% (active); in assay [2] it was 34.9%.

On to `Cc1ccc([C@@H]2C[C@H]3[C@@H](CN2S(=O)(=O)c2ccc(C)cc2)C(=O)C[C@@H](c2ccccc2F)N3S(=O)(=O)c2ccc(C)cc2)cc1`, for which the inhibition in assay [1] is -8.37%; in assay [2], -5.47%.

As for `O=C(c1ccccc1)C(CN1CCCCC1)c1ccccc1` (centres undefined), the values for the inhibition in assay [1] and in assay [2] were 29.1% and 63.6% (active), respectively.

For the compound `Cc1cc(C)cc(NC(=O)Nc2cc(S(=O)(=O)N(C)C)ccc2C)c1`, the inhibition in assay [1] is -9.93%; in assay [2] it was -21.3%.
